Records with an inconclusive call do not appear. Active and inactive are the calls of the source. Calls follow the shape of the dose curve; as a rule, active = well fitted curve in the direction sought with a large enough effect; inconclusive = small, poorly fitted or top-dose-only effect, or another doubt; inactive = no such curve, though single readings can be large or run the other way.
system: NanoLuc luciferase (engineered Oplophorus gracilirostris luciferase); test: Confirmatory Nanoluciferase (NLuc) qHTS assay for identification of artifact compounds.; details: secreted NLuc in S16 cell medium, luminescence, 5 min; series mostly up to 39 µM
Method in brief: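 Compounds were preincubated 15 min at room temperature with diluted secreted NanoLuc from S16 cell medium, then read by luminescence 5 min after Nano-Glo substrate. Percent inhibition versus DMSO and no-enzyme controls fitted by 4-parameter Hill curve.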

Potency, inactive:
Oc1ccc(CCc2c(F)cccc2F)c2cccnc12
COc1ccc(-c2nc3cccc(C)n3c2Nc2ccc(C)cc2)cc1
O=C1c2ccccc2C(=O)N1Cc1ccccn1
CCc1ccc2oc(C(=O)Nc3cc(Cl)ccc3OC)cc(=O)c2c1
CCOC(=O)N1CCN(S(=O)(=O)N2CCCC(C(=O)NCc3cc(OC)ccc3OC)C2)CC1 (stereo unspecified)
CCCCCCCCCCCCCC(=O)N[C@@H](C)[C@H](O)c1ccccc1
CC(C)(O)C1CC[C@@]2(C)C3CCC4[C@@]5(C)CCCC(C)(C)C5C(O)C[C@]4(C)[C@]3(C)CC[C@@H]12 (stereo partly specified)
CC(=O)S[C@H]1CC2=CC(=O)CC[C@@]2(C)[C@H]2CC[C@@]3(C)[C@H](CC[C@]34CCC(=O)O4)[C@@H]12
O=C(Nc1sc2c(c1-c1nc3ccccc3s1)CCNC2)C(F)F
CO[C@H]1C[C@H](O[C@H]2[C@H](C)[C@@H](O[C@@H]3O[C@H](C)C[C@H](N(C)C)[C@H]3O)[C@@H](C)C[C@]3(CO3)C(=O)[C@H](C)[C@@H](O)[C@@H](C)[C@@H](C)OC(=O)[C@@H]2C)O[C@@H](C)[C@@H]1O
O=C(CSc1nc(-c2ccccc2)cn1-c1ccccc1)Nc1ccccc1
CCOC(=O)c1c(C)[nH]c(CCC(=O)NCCCN2CCN(c3ccc(F)cc3)CC2)c1C
Cc1ccc2[nH]c(CSc3nnc(C)s3)cc(=O)c2c1
COc1ccccc1-c1nc2cc(NC(=O)c3ccccc3Cl)ccc2o1
CN(C)c1ccc(CNC(=O)c2ccc3c(c2)N(C)C(=O)C2CCCCN32)cc1 (stereo unspecified)
CCc1cccc(NC(=O)Cn2c(=O)n3nc(-c4cccc(F)c4)nc3c3ccccc32)c1
C=C(C)[C@]12C[C@@H](C)[C@@]34OC(Cc5ccccc5)(O[C@@H]1[C@@H]3C=C(COC(=O)Cc1cc(OC)c(O)cc1I)C[C@]1(O)C(=O)C(C)=C[C@@H]41)O2
OCC(O)C(O)C(OC1OC(CO)C(O)C(O)C1O)C(O)CO (stereo unspecified)
CC(C)CCC[C@@H](C)[C@H]1CC[C@H]2[C@@H]3CC[C@@H]4C[C@H](O)CC[C@]4(C)[C@H]3CC[C@]12C
COc1ccc(CNC(=O)CCc2c(C)nc3c4cccnc4nn3c2C)cc1
Cc1cccc(-c2noc(-c3ccc(NCc4ccco4)c([N+](=O)[O-])c3)n2)c1
Cc1cc(C)cc(NC(=O)CSc2oc(-c3cccs3)nc2S(=O)(=O)c2ccccc2)c1
Cc1nc2nc(CNC(=O)OC(C)(C)C)nn2c(C)c1CCC(=O)NCc1ccccc1Cl
O=C(Nc1noc2ccccc12)c1c(F)cccc1F
COc1cccc(C(=O)Nc2ccccc2-c2nnc(-c3ccc(C(C)(C)C)cc3)o2)c1
CCc1ccc(Cn2c(CNS(=O)(=O)c3ccc(Cl)s3)nc3cccnc32)cc1
Brc1ccc2nc(SCCOc3ccccc3)[nH]c2c1
CCC(C(=O)NCc1cc(OC)ccc1OC)n1nc(C)c2sc3ccccc3c2c1=O (stereo unspecified)
COc1cccc2cc(C(=O)Nc3ccc(F)c(F)c3)c(=O)oc12
Oc1ccc(C2(c3ccc(O)cc3)CC3CC2C2CCCC32)cc1 (stereo unspecified)
Cc1ccc(NC(=O)Nc2nnc(SCC(=O)N3CCCCC3)s2)cc1
